Test results from the supplement of paper PMC10338343.
± gives the standard deviation. The full ranking holds about 8,200 sequences; the median of “pre-steady-state target cleavage rate” is about 0.024, and the highest 2% start at about 1.3. This excerpt belongs to a sample that is enriched for the highest values.

Test system: MIWI (PIWIL1) piRISC loaded with L1MC piRNA (30 nt)
Experiment: pre-steady-state target cleavage rate (min^-1); MIWI and MILI are mouse PIWI proteins and EfPiwi is from a freshwater sponge; tags in brackets are library labels; higher = faster piRNA-guided slicing of the target
Details: guide: L1MC piRNA 5'p-UAACUAAAUACUAUGCAAGCUGUAGGUCCU
Procedure, shortened: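 Cleave-'n-Seq: a transcribed, DNA-blocked target RNA library (0.1 nM) was mixed with 1 nM active affinity-purified piRISC carrying one synthetic guide, with or without 500 nM GTSF1 partner protein, in HEPES–potassium acetate buffer at 33 °C for 0–8 or 0–960 min. Uncleaved targets were sequenced and normalised to depth and to weakly complementary targets. Three trials were pooled, and k3 was capped at 0.0001 min^-1. The pre-steady-state cleavage rate came from a burst-and-steady-state fit.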

[1] = auxiliary factor: 500 nM mouse GTSF1
[2] = auxiliary factor: none (no GTSF1)

Sequence | pre-steady-state target cleavage rate [1] | pre-steady-state target cleavage rate [2]
UCCACGAUCAGCUUGCAUAGUAUUUAGAAA | 0.444 ± 0.044 | 0.00814 ± 0.0028
UCCUGGUACUGCAUGCAUAGUAUUUAGUUA | 0.556 ± 0.045 | 0.00786 ± 0.0024
UGGUCCAACAGCUUGCAUAGUAUUUAGUUA | 0.852 ± 0.034 | 0.0715 ± 0.01
UCCUCCUACAGCUUGGAUAGUAUUUAGUUA | 1.44 ± 0.045 | 0.0511 ± 0.0092
UGGACCUACAGCUUGCAUACUAAUUAGUUA | 0.154 ± 0.01 | 0.00958 ± 0.0024
UCCUGGUAUAGCUUGCAUAGUAUUUAGUUA | 1.02 ± 0.043 | 0.0597 ± 0.012
UCCUGGAACAGCUUGCUAUGUAUUUAGUAA | 0.0313 ± 0.0087 | 0.00333 ± 0.002
AGGACCUACAGCUUGCAUUCUAUUUAGUAA | 0.262 ± 0.057 | 0.00441 ± 0.0024
UCCUGGUUCAGCUUGCAUAGUAUUUAGUAA | 0.528 ± 0.055 | 0.0354 ± 0.008
UCGUCCUACACCUUGCAUAGUAUUUAGUUA | 0.986 ± 0.045 | 0.0586 ± 0.0084
UCCACCUACAGCAUGGAUAGUAUUUAGUUA | 1.34 ± 0.062 | 0.0231 ± 0.0039
AGGUCCUACAGCAUGCAUAGUAUUUAGUUA | 1.33 ± 0.062 | 0.107 ± 0.026
UGGACCUACAGCUUGCAAAGUAUUUAGUUA | 1.36 ± 0.058 | 0.0474 ± 0.0097
UCCUGGAUCAGGUUGCAAAGUAUUUAGUUA | 0.391 ± 0.036 | 0.0061 ± 0.0023
AGGACCUACAGGUUGCAAAGUAUUUAGUUA | 1.21 ± 0.045 | 0.0226 ± 0.0041
UCUACCUACAGCUUGCAUAGUAUUUAGUUA | 1.4 ± 0.043 | 0.0731 ± 0.013
UCCACCUACAGCUUGCAUACUAUAUAGUUA | 0.178 ± 0.022 | 0.0112 ± 0.003
AGGACGAUCAGCUUGCAUAGUAUUUAGUUA | 1.43 ± 0.068 | 0.0865 ± 0.016
AGGACUCUACAGCUUGCAUAGUAUUUAGUUA | 1.28 ± 0.069 | 0.0617 ± 0.011
UCCACCUACUGCUUGGAUAGUAUUUAGUUA | 1.14 ± 0.049 | 0.0503 ± 0.0082
UCCACCAAGAGCUUGCAUAGUAUUUAGUUA | 0.884 ± 0.095 | 0.0363 ± 0.0078

Sequence | pre-steady-state target cleavage rate [1] | pre-steady-state target cleavage rate [2]
AAGACCUACAGCUUGCAUAGUAUUUAGUUA | 1.69 ± 0.062 | 0.0921 ± 0.015
UCCUGCAUGAGCUUGCAUAGUAUUUAGUUA | 0.92 ± 0.051 | 0.0506 ± 0.01
UCCACCUACAGCUUGCAAAGUAUAUAGUUA | 0.468 ± 0.045 | 0.0135 ± 0.0031
UCCUCCUUCAGCUUGGAUAGUAUUUAGUUA | 1.19 ± 0.041 | 0.0358 ± 0.0057
AGGACCUACAGCUUGGAUAGUAUUUUGUUA | 1.05 ± 0.077 | 0.0416 ± 0.0083
UCCUCCUACAGCUUGCAUAGUAUUUACUUA | 0.383 ± 0.042 | 0.0348 ± 0.0074
UCCUGGAACAGCUUGCAUAGUUAUUAGUUA | 0.113 ± 0.015 | 0.015 ± 0.0044
AGGUCCUACAGCUUGCAAAGUAUUUAGUUA | 1.35 ± 0.043 | 0.0532 ± 0.01
UCCUGGUACAGCUUGCAAUGUAUUUAGAAA | 0.0194 ± 0.0063 | –
UCCACCUACAGCUUGCAUAGAAUUUAGAUA | 0.247 ± 0.037 | 0.00935 ± 0.0029
UGGACCUACAGCUUGGAUAGUAUUUAGUAA | 0.851 ± 0.062 | 0.0355 ± 0.006
UCCUGCUACAGCUUGCAUGUAUUUAGUUA | 0.413 ± 0.054 | 0.00516 ± 0.0026
UGGACCUACAGCUUGCUAAGUAUUUAGUUA | 0.2 ± 0.022 | 0.00384 ± 0.002
UCGAGCCUACAGCUUGCAUAGUAUUUAGUUA | 1.46 ± 0.074 | 0.0844 ± 0.016
UCCACCUACAGCUUGGAUAGUAUUUAGUAA | 0.747 ± 0.054 | 0.0244 ± 0.0052
UGGACCUACAGCUUGCAAUGUAUUUACAAA | 0.0217 ± 0.0068 | –
UGGACCGUACAGCUUGCAUAGUAUUUAGUUA | 1.24 ± 0.06 | 0.064 ± 0.0096
UGGACCUACAGCUUUCAUAGUAUUUAGUUA | 0.593 ± 0.032 | 0.0286 ± 0.0052
UCCUGCUACAGCAUGCAUAGUAUUUAGUUA | 1.21 ± 0.086 | 0.0207 ± 0.0053
UCGACGUACAGCUUCCAUAGUAUUUAGUUA | 0.0527 ± 0.011 | 0.00418 ± 0.0013
UCCACCUCAGCUUGCAUAGUAUUUAGUUA | 0.878 ± 0.07 | 0.0436 ± 0.0088

Sequence | pre-steady-state target cleavage rate [1] | pre-steady-state target cleavage rate [2]
UCCUCCUACAGCUUCGAUAGUAUUUAGAAA | 0.0755 ± 0.019 | –
UCGACCUUGAGCUUGCAUAGUAUUUAGUUA | 0.789 ± 0.057 | 0.0478 ± 0.0086
UCGACCUACACCUUGCAUAGUAUUUAGUUA | 1.15 ± 0.046 | 0.0525 ± 0.008
UGGACCUAGCAGCUUGCAUAGUAUUUAGUUA | 1.59 ± 0.13 | 0.0734 ± 0.014
UCCUGGAUCAGCUUGCAUAGUCUUUAGUUA | 0.841 ± 0.035 | 0.0552 ± 0.012
UCGACCUUGUGCUUGCAUAGUAUUUAGUUA | 0.871 ± 0.038 | 0.0513 ± 0.0098
UCCACCUACAGCUUGCAUGGUAUUUAGUUA | 1.3 ± 0.061 | 0.0488 ± 0.01
UCCUGGUAGACCUUGCAUAGUAUUUAGUUA | 0.46 ± 0.042 | 0.00968 ± 0.0029
UCGACGUACAGCUUGCUUAGUAUUUAGUUA | 1.63 ± 0.09 | 0.0366 ± 0.0073
AGGACCUAGAGCUUGCAUAGUAUUUUCAAA | 0.0396 ± 0.013 | –
UCCUGGAACAGCUUGCAUAGUUUUUAGUAA | 0.191 ± 0.025 | 0.0332 ± 0.01
UCCUGCUACAGCUUGCAUAGUAUUUAGUUA [g2:g25:cont:t1A] | 0.864 ± 0.042 | 0.0585 ± 0.01
UCGACGCUACAGCUUGCAUAGUAUUUAGUUA | 1.27 ± 0.063 | 0.094 ± 0.022
UCCUCCUACAGCGUUGCAUAGUAUUUAGUUA | 0.96 ± 0.057 | 0.0256 ± 0.0045
AGGACCUAGUGCUUGCAUAGUAUUUAGUAA | 0.457 ± 0.051 | 0.0314 ± 0.0063
UCCUGGAUCAGCUUGCAUACUUUUUAGUUA | 0.014 ± 0.0033 | 0.00335 ± 0.0016
AGGACCUGCAGCUUGCAUAGUAUUUAGUUA | 1.38 ± 0.088 | 0.0689 ± 0.014
UCCAGCAACAGCUUGCAUAGUAUUUAGUUA | 1.19 ± 0.049 | 0.0797 ± 0.014
UCCUGCUACAGCUCUGCAUAGUAUUUAGUUA | 0.851 ± 0.058 | 0.0138 ± 0.003
